# Screening data deposited in PubChem BioAssay by National Center for Advancing Translational Sciences (NCATS).
# DT40 TDP1 no CPT – qHTS for Inhibitors of human tyrosyl-DNA phosphodiesterase 1 (TDP1): qHTS in cells in absence of CPT; DT40 Tdp1-/- hTDP1 cells, no CPT, ATP luminescence, 48 h; Potency, µM (titrated, usually from 46.2 µM), for the others: top-dose activity change, negative = growth inhibition, actives largely listed as inhibitors; 420,000 tested, 15% active; also: nearly all actives have a fitted effect of over 55% in size
#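 Seeded 400 DT40-hTDP1 cells/well (vehicle DMSO, no 20 nM CPT); pinned compounds; ≥48 hr at 37 °C; CellTiter-Glo luminescence as viability measure.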
# TDP1 block – inhibitors of human tyrosyl-DNA phosphodiesterase TDP1; recombinant TDP1, AlphaScreen DNA substrate cleavage; 350,000 tested, 0.28% active; AID 485290; Potency, µM (top dose mostly 130 µM), for inactives: at the top dose activity change, negative = inhibition, usual class: inhibitors; also: nearly all actives have a fitted effect of over 40% in size
#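 Steps: enzyme plus compound, 15 min RT; add biotin/phosphotyrosine-FITC oligonucleotide (15 nM final), react 5 min; add donor/acceptor beads (10 ug/ml final), 10 min; read AlphaScreen. Tdp1 at 1 nM final.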
# DT40 TDP1 CPT – DT40-hTDP1 cell growth loss with CPT | 420,000 tested, 12% active | Potency, µM (doses to about 46.2 µM), for inactives: at the top dose activity change, negative = growth inhibition, usual class: inhibitors | chicken DT40 Tdp1-/-;hTDP1 cells + 20 nM CPT, ATP luminescence, 48 h | AID 686979; also: nearly all actives have a fitted effect of over 55% in size
#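 Cell growth measured by CellTiter-Glo luminescence after a minimum 48 h, 37 C compound exposure with 20 nM CPT in Tdp1-knockout DT40 cells stably expressing hTDP1, seeded 400/well; qHTS titration format.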
# KAT2A inh – blocks human GCN5L2 histone acetyltransferase. GCN5L2 HAT assay, ThioGlo1 CoA-SH fluorescence. Potency, µM (titrated, usually from 58.9 µM), without a hit: at the top dose activity change, negative = inhibition, usual class: inhibitors. Q92830. 390,000 tested, 0.21% active
# Target sequence (Q92830 whole entry, looked up): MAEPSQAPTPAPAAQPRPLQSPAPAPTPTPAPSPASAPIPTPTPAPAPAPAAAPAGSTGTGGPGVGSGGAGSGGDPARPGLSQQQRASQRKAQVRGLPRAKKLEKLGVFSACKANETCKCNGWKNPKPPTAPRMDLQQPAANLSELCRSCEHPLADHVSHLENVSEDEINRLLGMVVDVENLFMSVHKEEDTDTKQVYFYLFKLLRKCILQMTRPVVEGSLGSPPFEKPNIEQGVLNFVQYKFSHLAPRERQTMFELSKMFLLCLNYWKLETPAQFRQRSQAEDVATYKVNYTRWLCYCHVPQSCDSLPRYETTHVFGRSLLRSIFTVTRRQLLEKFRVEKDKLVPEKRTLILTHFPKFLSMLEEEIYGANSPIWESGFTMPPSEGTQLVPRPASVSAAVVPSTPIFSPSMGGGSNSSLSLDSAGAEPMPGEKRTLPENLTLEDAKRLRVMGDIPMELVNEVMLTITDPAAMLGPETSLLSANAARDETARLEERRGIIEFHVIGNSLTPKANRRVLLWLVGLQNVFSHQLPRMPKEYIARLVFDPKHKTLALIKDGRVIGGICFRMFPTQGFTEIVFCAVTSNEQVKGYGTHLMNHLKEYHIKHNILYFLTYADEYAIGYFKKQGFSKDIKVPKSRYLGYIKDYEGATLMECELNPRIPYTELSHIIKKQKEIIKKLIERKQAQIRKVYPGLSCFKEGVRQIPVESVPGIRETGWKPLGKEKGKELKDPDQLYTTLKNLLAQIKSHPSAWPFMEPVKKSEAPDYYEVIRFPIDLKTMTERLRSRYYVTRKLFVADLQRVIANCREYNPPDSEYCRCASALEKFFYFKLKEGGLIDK
#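 Enzyme at 20nM final was mixed with library compounds for 15 min at room temperature. Peptide H3(1-25) at 75uM, acetyl-CoA at 70uM and ThioGlo1 at 50uM were then added. Plates were read immediately and after 20 min (Ex340nm/Em540nm).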
# PLK1 PBD block – blocks phosphopeptide binding to human PLK1 polo-box domain. P53350. Plk1 PBD binding of FITC phosphopeptide, fluorescence polarization. Potency, µM, inactives show max response, negative = inhibition, most hits filed as inhibitors. 360,000 tested, 2.8% active. AID 720504; also: series mostly up to about 57 µM; nearly all actives have a fitted effect of over 65% in size
# VDR inh – inhibitors of human vitamin D receptor. AID 504847. P11473. 400,000 tested, 0.93% active. Potency, µM, for inactives: max response, negative = inhibition, most hits filed as inhibitors. VDR-SRC2-3 peptide fluorescence polarization, 2 h
#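 Measured by FP: displacement of SRC2-3 coactivator peptide from VDR by library compounds, following a two-hour ambient incubation.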
# * = called active by the depositor; ? = inconclusive; . = no result given; [ ] = dose if it differs, or a comment. Only some compounds are listed: those with a hit (about 18% of all), similar ones and a draw of the others. Calls follow the shape of the dose curve; as a rule, active = well fitted curve in the direction sought with a large enough effect; inconclusive = small, poorly fitted or top-dose-only effect, or another doubt; inactive = no such curve, though single readings can be large; an effect the other way counts as inactive or inconclusive. % is scaled to controls: 0 for no effect and ±100 for the full control effect; potency is read from the fitted curve at half-maximal effect.
SMILES,DT40 TDP1 no CPT,TDP1 block,DT40 TDP1 CPT,KAT2A inh,PLK1 PBD block,VDR inh
CC(=O)c1cccc(NC(=O)c2nc(-c3ccccc3)oc2C)c1,15µM*,4%,?,-7%,-2%,8%
COc1ccc(NC(=O)C2CCCN2S(=O)(=O)c2ccc3c(c2)CC(C)N3C(C)=O)cc1OC (configuration not stated),0%,4%,?,0%,4%,7%
CC[C@](C)(O)c1cc2ccccc2c(=O)o1,-12%,0%,-11%,-3%,1%,-3%
Cc1ccccc1-c1cccc(CN2CCc3nnc(C(C)NC(=O)c4cccnc4)n3CC2)c1 (configuration not stated),-5%,.,-5%,.,.,.
Cc1ccc(S(=O)(=O)N(C)CC(=O)OCC(=O)c2c(N)n(C)c(=O)n(C)c2=O)cc1,-16%,-3%,9%,-3%,-15%,-9%
CCOc1ccc(N=C(C)C2=C(O)c3ccccc3C2=O)cc1,?,.,22%,?,-5%,-1%
COc1ccccc1CN1CCCC2(CCN(C(C)=O)CC2)C1,4%,.,13%,-4%,.,-12%
O=S(=O)(O)c1cc(Cl)cc(N=Nc2ccc(O)cc2O)c1O,?,.,-11%,.,?,?
CC1(C(=O)O)CCN1C(=O)c1ccccc1F (configuration not stated),-7%,.,1%,.,-3%,.
Cc1ccc(CSCc2ccc(C(=O)NCCCN3CCOCC3)o2)cc1,6.5µM*,0%,?,-3%,-5%,7%
O=C(NCCc1ccccc1)C1CCC(Cn2c(=O)c3ccccc3n(Cc3cccc(Cl)c3)c2=O)CC1 (configuration not stated),15µM*,.,?,.,-4%,0%
COc1ccc(N(C)C(=O)CCn2cnc3onc(-c4ccc(F)cc4)c3c2=O)c(OC)c1,13µM*,-2%,21µM*,-2%,.,10%
COc1ccc(N/C=C/C(=O)c2cc(OC)c(OC)c(OC)c2)cc1,1µM*,.,1µM*,-6%,-4%,5%
CCOC(=O)c1cccc(NC(=O)CN2C(=O)CC(C)(C)Sc3ccccc32)c1,?,1%,21µM*,-6%,.,-7%
COc1cccc(N=C(N)N=C(N)N)c1,-2%,3%,3%,-3%,-1%,-10%
Cc1noc(C)c1COc1ccccc1C(=O)N1CCN(S(=O)(=O)c2ccccc2Br)CC1,21µM*,.,16µM*,.,-4%,-19%
CCCC(=O)Nc1sc(C)c(C)c1C#N,-15%,0%,2%,4%,21µM*,2%
O=C(COC(=O)C1CCN(S(=O)(=O)c2ccccc2)CC1)NCCc1ccccc1,-3%,1%,5%,-6%,0%,10%
COc1cccc(NC(=O)C2CCN(S(=O)(=O)c3c(C)noc3/C=C/c3cccs3)CC2)c1,13µM*,0%,?,-19%,.,-2%
O=C(CCl)Nc1c2c(nn1-c1ccccc1)CSC2,15µM*,1%,21µM*,-5%,27µM*,?
COc1cc2c(cc1NC(=O)c1cccc(Br)c1)CCCC2,16µM*,-2%,?,-5%,-1%,-6%
CCC(CC)C(=O)N(C)c1c(C)nc2c(OCCOc3ccc(F)cc3)cccn12,18µM*,.,21µM*,.,-2%,.
COC(=O)c1cc(-c2c(-c3cc(OC)c(OC)c(OC)c3)noc2C)cc([N+](=O)[O-])c1,16µM*,.,16µM*,-15%,-16%,-12%
COc1ccc(-c2cn3c(n2)sc2cc(C(=O)Nc4cc(OC)cc(OC)c4)ccc23)cc1,-22%,1%,1%,-7%,.,-5%
CN1C(=O)c2ccccc2Sc2ccc(NC(=O)COc3ccc(F)cc3)cc21,7.3µM*,3%,16µM*,1%,.,9%
SMILES,DT40 TDP1 no CPT,TDP1 block,DT40 TDP1 CPT,KAT2A inh,PLK1 PBD block,VDR inh
Cc1cc(C)n2nc(SCC(=O)N3CCC(C(=O)O)CC3)nc2n1,3%,2%,?,3%,0%,0%
Cc1cnc(NC(=O)Cc2c[nH]c3ccccc23)s1,-12%,11%,-9%,1%,-5%,26%
Cn1nnnc1SCC(=O)NC1CCCc2ccccc21 (configuration not stated),-4%,4%,7%,-3%,-6%,17%
Cc1ccc(NC(=O)CN2C(=O)CSc3ccc(S(=O)(=O)N4CCCC4)cc32)cc1F,23µM*,3%,?,-14%,.,13%
CSc1ccccc1C(=O)N(CC1CCCO1)c1c(N)n(Cc2ccccc2)c(=O)[nH]c1=O (configuration not stated),-16%,.,0%,6%,-10%,1%
COCCn1c(=O)cnc2cnc(OC)nc21,0%,.,-10%,-8%,.,9%
CSc1ccc(C2c3[nH]c4ccccc4c3CCN2C(=O)CCC2CCCC2)cc1 (configuration not stated),?,8%,?,-16%,.,4%
COc1ccc(CNC(=O)c2cccc(-c3ccc(C)c4ccccc34)n2)cc1,18µM*,-1%,?,-9%,7%,-17%
O=C(O)[C@H]1CCCN1,-18%,3%,12%,8%,.,3%
O=[N+]([O-])c1cccc2ccc(/C=C/c3ccc(C(F)(F)F)cc3)nc12,?,2%,?,-15%,-4%,-9%
CC1CCCCN1CCCNC(=O)CN1C(=O)c2cccnc2Oc2ccccc21 (configuration not stated),27%,3%,-11%,-7%,-6%,-20%
O=C(CSc1nc2ccccc2s1)Nc1cc(S(=O)(=O)N2CCOCC2)ccc1O,-26%,8%,-29%,4%,11µM*,?
COc1ccc(-c2nc3scc(CCNS(=O)(=O)c4c(C)cc(C)cc4C)n3n2)cc1OC,23µM*,5%,15µM*,0%,.,23%
O=S1(=O)N[C@@H](Cc2ccccc2)COc2cccc(N3CCSCC3)c21,?,.,-18%,.,1%,.
C/C=C/Cn1c(SCc2ccc(C)cc2)nc2c1c(=O)[nH]c(=O)n2C,?,6%,?,-2%,21µM*,?
CCOC(=O)COc1cc(OCC(=O)OCC)c2c3c(c(=O)oc2c1)CCCC3,5%,.,9%,-7%,1%,-6%
CCOC(=O)Cc1c(C)nc2c(-c3ccccc3)c(-c3ccccc3)[nH]n2c1=O,16µM*,6%,?,-25%,-11%,6%
